Results published in PubChem BioAssay (NCI).
Compounds without any hit were thinned out: in the full panel of roughly 83,000, 20% have a hit.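 Negative percent growth values reflect cell death: -40 means 40% of the cells present at the start died, and -100 means all died.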 Calls of active or inactive are those of the source. The calls were made as follows: active = growth percent below 10; inactive = the rest.

What was measured:
Assay in all cases: NCI-60 one-dose screen, 48 h (100 = growth as untreated, 0 = no growth, -100 = all killed)
Settings in all cases: 10 µM unless noted
NCI-H23 lung = system: NCI-H23 lung
NCI-H226 lung = system: NCI-H226 lung
NCI-H322M lung = system: NCI-H322M lung
HOP-62 NSCLC = system: HOP-62 NSCLC
NCI-H460 lung = system: NCI-H460 lung
HOP-92 NSCLC = system: HOP-92 NSCLC
NCI-H522 lung = system: NCI-H522 lung
A549/ATCC NSCLC = system: A549/ATCC NSCLC
786-0 renal = system: 786-0 renal
COLO 205 colon = system: COLO 205 colon
DU-145 prostate = system: DU-145 prostate
K-562 leukemia = system: K-562 leukemia
MALME-3M melanoma = system: MALME-3M melanoma
MDA-MB-231 breast = system: MDA-MB-231 breast
SF-268 CNS = system: SF-268 CNS
SF-295 CNS = system: SF-295 CNS
SF-539 CNS = system: SF-539 CNS
UACC-257 melanoma = system: UACC-257 melanoma
M14 melanoma = system: M14 melanoma

Measured: growth

Clc1cc(Cl)cc(N2N=C(c3cccc(Nc4ccncc4)c3)CC2c2ccc3c(c2)OCO3)c1 (centres undefined)
inactive: NCI-H23 lung 80.1% | NCI-H226 lung 83.9% | NCI-H322M lung 68.3% | HOP-92 NSCLC 57.9% | A549/ATCC NSCLC 15.2% | 786-0 renal 91.7% | DU-145 prostate 28.9% | MDA-MB-231 breast 33.1% | SF-268 CNS 72.1% | SF-295 CNS 40.7% | SF-539 CNS 83.3% | UACC-257 melanoma 51.2% | M14 melanoma 85.3%
active: HOP-62 NSCLC -31.2% | NCI-H460 lung -90.2% | NCI-H522 lung -5.89% | COLO 205 colon -47.5% | K-562 leukemia 3.33% | MALME-3M melanoma -40.2%

COc1ccc(-c2c[nH]c(C(=O)O)c2-c2cc(OC)c3c(c2OC)OCO3)cc1
inactive: NCI-H23 lung 98.9% | NCI-H226 lung 95.3% | NCI-H322M lung 95% | HOP-62 NSCLC 95.6% | NCI-H460 lung 102% | HOP-92 NSCLC 110% | NCI-H522 lung 97% | A549/ATCC NSCLC 103% | 786-0 renal 104% | COLO 205 colon 102% | DU-145 prostate 112% | K-562 leukemia 108% | MALME-3M melanoma 96.1% | MDA-MB-231 breast 105% | SF-268 CNS 99.7% | SF-295 CNS 103% | SF-539 CNS 97.4% | UACC-257 melanoma 98.7% | M14 melanoma 98.9%

COc1cc(NCC(O)CN(CC(C)C)CC(C)C)c2nc(C)ccc2c1 (centres undefined)
inactive: NCI-H23 lung 85.6% | NCI-H226 lung 88.5% | NCI-H322M lung 107% | HOP-62 NSCLC 67.7% | NCI-H460 lung 96.5% | HOP-92 NSCLC 98.6% | NCI-H522 lung 68.2% | A549/ATCC NSCLC 67.3% | 786-0 renal 90.7% | COLO 205 colon 66.3% | DU-145 prostate 97.9% | K-562 leukemia 78.4% | MALME-3M melanoma 119% | MDA-MB-231 breast 55.9% | SF-268 CNS 78.9% | SF-295 CNS 100% | SF-539 CNS 108% | UACC-257 melanoma 54.1% | M14 melanoma 88.6%

c1ccc(Cn2nc3c(c2-c2ccccc2)-c2oncc2CC3)cc1
inactive: NCI-H23 lung 87.5% | NCI-H226 lung 103% | NCI-H322M lung 113% | HOP-62 NSCLC 105% | NCI-H460 lung 102% | HOP-92 NSCLC 62.3% | NCI-H522 lung 76% | A549/ATCC NSCLC 90.5% | 786-0 renal 105% | COLO 205 colon 113% | DU-145 prostate 112% | K-562 leukemia 73.2% | MALME-3M melanoma 89% | MDA-MB-231 breast 96.8% | SF-268 CNS 107% | SF-295 CNS 76.7% | SF-539 CNS 110% | UACC-257 melanoma 92.1% | M14 melanoma 98.2%

S=c1[nH]cccc1-c1nnc2n1Nc1nc3ccccc3cc1CS2
inactive: NCI-H23 lung 90.7% | NCI-H226 lung 91.1% | NCI-H322M lung 101% | HOP-62 NSCLC 90.1% | NCI-H460 lung 99.6% | HOP-92 NSCLC 99.5% | NCI-H522 lung 89% | A549/ATCC NSCLC 110% | 786-0 renal 100% | COLO 205 colon 111% | DU-145 prostate 120% | K-562 leukemia 99.5% | MALME-3M melanoma 97.1% | MDA-MB-231 breast 92.9% | SF-268 CNS 101% | SF-295 CNS 112% | SF-539 CNS 96.1% | UACC-257 melanoma 110% | M14 melanoma 101%

CC1(c2ccccc2)NC(=O)N(CC(=O)Nc2cccc(I)c2)C1=O (centres undefined)
inactive: NCI-H23 lung 95.3% | NCI-H226 lung 72.2% | NCI-H322M lung 83.8% | HOP-62 NSCLC 76.7% | NCI-H460 lung 93.3% | HOP-92 NSCLC 60.1% | NCI-H522 lung 67.5% | A549/ATCC NSCLC 87.6% | 786-0 renal 95.3% | COLO 205 colon 106% | DU-145 prostate 106% | K-562 leukemia 91.7% | MALME-3M melanoma 75.3% | MDA-MB-231 breast 75% | SF-268 CNS 89.7% | SF-295 CNS 94% | SF-539 CNS 89.9% | UACC-257 melanoma 84.9% | M14 melanoma 102%
